# According to PubChem BioAssay:
# Some of the results follow. Active and inactive are the calls of the source.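 How the source made its calls, unless noted: active means mean inhibition above about 50% in the one-dose retest (limit read from the data); inactive means the rest.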
# Assays:
# [1] = PERK-eIF2a-CHOP pathway stimulators, retested – cell-based, CHO-CHOP luciferase reporter, single concentration, confirmation (AID 463112; in the data active means activation above about 33%;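 further: 0% = DMSO wells and 100% = tunicamycin 10 µg/mL wells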); conditions: CHO-CHOP cells, CHOP-luciferase reporter luminescence; at 10 µM; stronger effect = higher value; percent of tunicamycin response, DMSO as zero
# [2] = Brca1-Bard1 BiLC signal decrease – luminescence, single concentration, counter-screen for Mdm2/MdmX interaction inhibitor project, confirmation (AID 504668; call rule not given here); conditions: Brca1/Bard1 bimolecular luciferase complementation counterscreen, at 8 µM, stronger effect = higher value
# [3] = NF-kB reporter suppression in CF airway cells – cell-based, GFP fluorescence, single concentration, confirmation (AID 602472; in the data active means inhibition above about 40%;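 further: stimulus PAF is a Pseudomonas aeruginosa filtrate and not platelet activating factor; plate controls were DMSO wells with stimulus for no effect and unstimulated DMSO wells for full effect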); conditions: KKLEB CF airway cells, PAF-induced NF-kB-GFP fluorescence, overnight; at 5 µM; stronger effect = higher value
# [4] = molecular target: Sentrin-specific protease 8 (Homo sapiens) (UniProt Q96LD8); experiment: human SENP8 peptidase blockers, hit retest – biochemical, luminescence, single concentration, confirmation (AID 488912;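 active means mean inhibition across replicates above about 50%, limit read from the data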); conditions: Recombinant SENP8, Z-RLRGG-aminoluciferin luminescence, 60 min; at 12.5 µM; stronger effect = higher value
# Sentrin-specific protease 8 (Homo sapiens), sequence (Q96LD8 whole entry, looked up, the tested form may be a part): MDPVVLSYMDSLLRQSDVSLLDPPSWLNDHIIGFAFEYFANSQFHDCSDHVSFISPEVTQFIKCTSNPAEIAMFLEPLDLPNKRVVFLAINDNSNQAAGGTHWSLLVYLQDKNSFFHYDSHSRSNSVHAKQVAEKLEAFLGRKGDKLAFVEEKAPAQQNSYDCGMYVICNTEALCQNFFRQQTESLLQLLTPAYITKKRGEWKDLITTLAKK
# [5] = molecular target: Sentrin-specific protease 6 (Homo sapiens) (UniProt Q9GZR1); experiment: inhibition of human SENP6 catalytic domain – biochemical, luminescence, single concentration, confirmation (AID 488915); conditions: recombinant SENP6, Z-RLRGG-aminoluciferin luminescence; at 12.5 µM; stronger effect = higher value
# Sentrin-specific protease 6 (Homo sapiens), sequence (Q9GZR1 628-1112 limits assumed): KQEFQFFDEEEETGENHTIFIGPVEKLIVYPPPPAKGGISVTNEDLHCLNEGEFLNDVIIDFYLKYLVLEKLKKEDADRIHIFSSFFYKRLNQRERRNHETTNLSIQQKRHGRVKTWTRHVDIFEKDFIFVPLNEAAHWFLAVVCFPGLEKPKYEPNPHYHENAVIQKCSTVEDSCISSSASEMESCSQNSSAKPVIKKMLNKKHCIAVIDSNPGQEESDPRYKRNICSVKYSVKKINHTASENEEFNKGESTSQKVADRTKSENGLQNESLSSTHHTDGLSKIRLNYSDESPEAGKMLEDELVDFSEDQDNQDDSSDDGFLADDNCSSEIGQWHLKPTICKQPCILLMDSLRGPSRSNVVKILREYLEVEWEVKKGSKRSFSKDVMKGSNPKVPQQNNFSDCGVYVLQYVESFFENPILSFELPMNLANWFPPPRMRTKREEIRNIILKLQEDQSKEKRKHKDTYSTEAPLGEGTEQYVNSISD
# [6] = molecular target: Sentrin-specific protease 7 (Homo sapiens) (UniProt Q9BQF6); experiment: human SENP7 peptidase blockers, hit retest – biochemical, luminescence, single concentration, confirmation (AID 488917); conditions: recombinant SENP7, Z-RLRGG-aminoluciferin luminescence, 40 min; at 12.5 µM; stronger effect = higher value
# Sentrin-specific protease 7 (Homo sapiens), sequence (Q9BQF6 706-1050 limits assumed): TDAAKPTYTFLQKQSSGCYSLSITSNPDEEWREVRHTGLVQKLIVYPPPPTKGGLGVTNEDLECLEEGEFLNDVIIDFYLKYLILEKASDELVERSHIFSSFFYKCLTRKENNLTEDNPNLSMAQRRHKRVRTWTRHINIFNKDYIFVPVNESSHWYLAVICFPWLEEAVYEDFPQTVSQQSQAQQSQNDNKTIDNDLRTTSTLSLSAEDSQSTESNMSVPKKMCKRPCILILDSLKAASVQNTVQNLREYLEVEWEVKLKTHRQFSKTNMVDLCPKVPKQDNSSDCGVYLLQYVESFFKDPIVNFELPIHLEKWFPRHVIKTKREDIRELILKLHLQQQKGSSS
# [7] = molecular target: Caspase-3 (Homo sapiens) (UniProt P42574); experiment: human caspase-3 activity blockade, out-of-family – biochemical, single concentration, selectivity assay for SENP inhibitor project, confirmation (AID 488918;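 active means mean inhibition above about 50%, limit read from the data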;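 further: plate controls were enzyme with DMSO for no effect and wells without caspase-3 for full effect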); conditions: purified caspase-3, Z-DEVD-aminoluciferin luminescence, 60 min; at 12.5 µM; stronger effect = higher value
# Caspase-3 (Homo sapiens), sequence (P42574 28-227 limits assumed): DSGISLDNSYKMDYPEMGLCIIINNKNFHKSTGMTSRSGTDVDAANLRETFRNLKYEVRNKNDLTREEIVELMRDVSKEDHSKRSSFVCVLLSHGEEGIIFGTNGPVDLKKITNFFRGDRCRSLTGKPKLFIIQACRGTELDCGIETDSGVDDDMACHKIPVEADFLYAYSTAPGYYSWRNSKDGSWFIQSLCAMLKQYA
# [8] = Ultra-Glo luciferase signal interference – biochemical, single concentration, SENP8 reaction pre-completed, artefact control for SENP inhibitor project, confirmation (AID 488919;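 active means mean inhibition above about 50% when retested at one dose, limit read from the data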;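 further: plate controls were DMSO wells with completed reaction for no effect and substrate without enzyme for full effect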); conditions: Pre-incubated SENP8/Z-RLRGG-aminoluciferin, luciferase luminescence interference; at 12.5 µM; stronger effect = higher value
# [9] = HIF-2a driven luciferase blockers, single dose – luminescence, 786-0 RCC cells, confirmation (AID 651580;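 active means mean inhibition across four replicates of at least 40 percent at the single tested concentration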); conditions: HIF-2a luciferase reporter luminescence, overnight, at 18.8 µM, stronger effect = higher value
# [10] = HIF-1a luciferase reporter signal reduction – MiaPaCa-2 cells, single concentration, counter-screen for HIF-2a inhibitor project, confirmation (AID 651589;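 active means mean inhibition of the reporter signal across four replicates at the single tested dose of 50% or more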); conditions: MiaPaCa-2 HIF-1a luciferase reporter, desferoxamine, overnight; at 18.8 µM; stronger effect = higher value
# [11] = molecular target: Tumor necrosis factor receptor superfamily member 10B (Homo sapiens) (UniProt O14763); experiment: viability loss of caspase-8 NB7 cells with TRAIL – with/without TRAIL, luminescence panel, confirmation (AID 651596; in the data active means activity above about 50%); conditions: NB7 neuroblastoma + caspase-8, TRAIL sensitization, NB7 Caspase-8, with TRAIL, mean of runs, at 10 µM, stronger effect = higher value
# Tumor necrosis factor receptor superfamily member 10B (Homo sapiens), sequence (O14763 whole entry, looked up): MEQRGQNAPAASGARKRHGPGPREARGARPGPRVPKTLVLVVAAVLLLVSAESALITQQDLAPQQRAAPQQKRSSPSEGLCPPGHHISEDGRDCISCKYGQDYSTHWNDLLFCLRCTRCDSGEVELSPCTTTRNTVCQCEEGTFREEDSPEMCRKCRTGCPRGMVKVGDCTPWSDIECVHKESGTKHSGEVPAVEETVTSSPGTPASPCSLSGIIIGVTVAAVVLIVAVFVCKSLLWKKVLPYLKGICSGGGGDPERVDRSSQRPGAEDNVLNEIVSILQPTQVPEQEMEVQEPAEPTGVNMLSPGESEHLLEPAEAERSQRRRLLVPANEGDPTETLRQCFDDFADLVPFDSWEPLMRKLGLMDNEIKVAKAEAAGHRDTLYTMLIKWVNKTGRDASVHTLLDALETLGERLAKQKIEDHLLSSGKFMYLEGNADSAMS
# [12] = as above; conditions: NB7 neuroblastoma + caspase-8, without TRAIL, NB7 Caspase-8, without TRAIL, mean of runs, at 10 µM
# [13] = molecular target: Tumor necrosis factor receptor superfamily member 10B (Homo sapiens) (UniProt O14763); experiment: compound enhancement of TRAIL-induced cell killing – NB7 cells plus caspase-8, luminescence, panel, dose response (AID 652002); conditions: NB7 neuroblastoma +caspase-8, TRAIL sensitization, luminescence viability, NB7+Caspase-8, with TRAIL, run 1; at 12.5 µM (top of the series)
# [14] = molecular target: Tumor necrosis factor receptor superfamily member 10B (Homo sapiens) (UniProt O14763); experiment: as above; conditions: NB7 neuroblastoma +caspase-8, TRAIL sensitization, luminescence viability, NB7+Caspase-8, with TRAIL, run 2; at 12.5 µM (top of the series)
# [15] = as above; conditions: NB7 neuroblastoma +caspase-8, no TRAIL, compound-alone cytotoxicity counter-screen, luminescence viability, NB7+Caspase-8, run 1; at 12.5 µM (top of the series) unless noted
# [16] = as above; conditions: NB7 neuroblastoma +caspase-8, no TRAIL, compound-alone cytotoxicity counter-screen, luminescence viability, NB7+Caspase-8, run 2; at 12.5 µM (top of the series) unless noted
compound,measurement,setting,value
CC1(C)CCSC(/C=C/c2ccccc2)=N1,activation,[1],68% (active)
same,inhibition,[2],30.5% (active)
same,inhibition,[3],-24.9% (inactive)
O=C(CSc1cccc2cccnc12)N/N=C/c1cccnc1,activation,[1],265% (active)
c1ccc(CN=C2Nc3ccccc3CS2)nc1,inhibition,[4],48.6% (inactive)
same,inhibition,[5],41.9% (inactive)
same,inhibition,[6],74.7% (active)
same,inhibition,[7],76.5% (active)
same,inhibition,[8],57.5% (active)
O=C(Nc1nc2ccc([N+](=O)[O-])cc2s1)c1ccncc1,inhibition,[4],16% (inactive)
same,inhibition,[5],17.5% (inactive)
same,inhibition,[6],15.1% (inactive)
same,inhibition,[7],7.6% (inactive)
same,inhibition,[8],15.8% (inactive)
c1ccc2sc(NN=C3CCCC3)nc2c1,inhibition,[4],86.8% (active)
same,inhibition,[5],85.9% (active)
same,inhibition,[6],98.8% (active)
same,inhibition,[7],88% (active)
same,inhibition,[8],15.5% (inactive)
N/C(=N\OC(=O)c1ccc2c(c1)OCO2)c1ccc(Br)cc1,inhibition,[4],-7.4% (inactive)
same,inhibition,[5],15.2% (inactive)
same,inhibition,[6],11.9% (inactive)
same,inhibition,[7],17.8% (inactive)
same,inhibition,[8],3.3% (inactive)
O=C(COc1ccc2oc3c(c2c1)CCCC3)Nc1ccccn1,inhibition,[4],4.9% (inactive)
same,inhibition,[5],12.8% (inactive)
same,inhibition,[6],11.9% (inactive)
same,inhibition,[7],24.7% (inactive)
same,inhibition,[8],4.6% (inactive)
O=C(c1ccc(CSc2ccccc2)cc1)N1CCCCCC1,inhibition,[4],57.5% (active)
same,inhibition,[5],57% (active)
same,inhibition,[6],80% (active)
same,inhibition,[7],54.3% (active)
same,inhibition,[8],65.5% (active)
CC1=CC(=C(C#N)c2nc3ccccc3s2)C=C(C)N1c1ccc(F)cc1F,inhibition,[4],12.4% (inactive)
same,inhibition,[5],19% (inactive)
same,inhibition,[6],-0.4% (inactive)
same,inhibition,[7],-3.2% (inactive)
same,inhibition,[8],-9.8% (inactive)
O=C1C=CC(=O)N1c1ccc(N2CCCCC2)cc1,activation,[1],60.2% (active)
same,inhibition,[9],17.3% (inactive)
same,inhibition,[10],-4.26% (inactive)
COc1cc(NC(=O)c2cncc(-c3ccc(C#N)cc3)c2)cc(C(=O)Nc2cccc(C(F)(F)F)c2)c1,activation,[1],83.5% (active)
same,activity,[11],54.6%
same,activity,[12],26.9%
same,"activity, % sensitization",[13],-1.86%
same,"activity, % sensitization",[14],-1.47%
same,"activity, % sensitization",[15],-11.8%
same,"activity, % sensitization",[16],-16.3%
O=C(CCl)Nc1cccc(CP(=O)(c2ccccc2)c2ccccc2)c1,activation,[1],34% (active)
same,inhibition,[2],27.6% (active)
same,inhibition,[3],-20.6% (inactive)
same,inhibition,[9],22.9% (inactive)
same,inhibition,[10],51.3% (active)
O=C(/C(=C/c1cccc(Cl)c1)c1nc2ccccc2[nH]1)c1ccccc1,activation,[1],115% (active)
same,inhibition,[9],26.3% (inactive)
same,inhibition,[10],105% (active)
CCOC(=O)c1cnc2[nH]c3ccccc3n2c1=O,inhibition,[4],30.1% (inactive)
same,inhibition,[5],79% (active)
same,inhibition,[6],96.4% (active)
same,inhibition,[7],94.2% (active)
same,inhibition,[8],65.2% (active)
Nc1ncc(-c2cc3ccccc3oc2=O)s1,inhibition,[4],92.7% (active)
same,inhibition,[5],92.8% (active)
same,inhibition,[6],102% (active)
same,inhibition,[7],94.6% (active)
same,inhibition,[8],91.7% (active)
O=C(Nc1ncc([N+](=O)[O-])s1)C1COc2ccccc2O1 (stereo not given),inhibition,[4],98.8% (active)
same,inhibition,[5],99.8% (active)
same,inhibition,[6],103% (active)
same,inhibition,[7],98.4% (active)
same,inhibition,[8],48.6% (inactive)
Cc1ccc(NC(=O)c2sccc2C)cc1[N+](=O)[O-],inhibition,[4],78% (active)
same,inhibition,[5],77.5% (active)
same,inhibition,[6],95.7% (active)
same,inhibition,[7],81% (active)
same,inhibition,[8],82.6% (active)
CCOc1ccc(N/C=C/C(=O)c2ccccc2)cc1,inhibition,[4],10.5% (inactive)
same,inhibition,[5],94.9% (active)
same,inhibition,[6],63.3% (active)
same,inhibition,[7],81.1% (active)
same,inhibition,[8],19.3% (inactive)
COC(=O)c1ccc(NCC(=O)c2ccccc2)cc1,inhibition,[4],10.5% (inactive)
same,inhibition,[5],97.3% (active)
same,inhibition,[6],103% (active)
same,inhibition,[7],96% (active)
same,inhibition,[8],60.5% (active)
CC(C)CCNC(=O)c1ccc2c(Cl)c3c(nc2c1)CCC3,inhibition,[4],84.1% (active)
same,inhibition,[5],88.3% (active)
same,inhibition,[6],97.4% (active)
same,inhibition,[7],57.1% (active)
same,inhibition,[8],52.5% (active)
Oc1ccccc1-c1cc(-c2ccc(Cl)cc2)n[nH]1,inhibition,[4],93.9% (active)
same,inhibition,[5],94.4% (active)
same,inhibition,[6],99.9% (active)
same,inhibition,[7],68.9% (active)
same,inhibition,[8],75.2% (active)
Cc1cccc(NC(=O)COc2ccc(Br)cc2C)n1,inhibition,[4],1% (inactive)
same,inhibition,[5],50% (inactive)
same,inhibition,[6],7.4% (inactive)
same,inhibition,[7],20.8% (inactive)
same,inhibition,[8],11.1% (inactive)
Fc1ccccc1-c1cc2cc3c(cc2cn1)OCO3,inhibition,[4],49.5% (inactive)
same,inhibition,[5],79.9% (active)
same,inhibition,[6],79.1% (active)
same,inhibition,[7],51.6% (active)
same,inhibition,[8],7.4% (inactive)
O=C(Nc1ccc(OC(F)(F)F)cc1)c1ccc2c(c1)no[n+]2[O-],activation,[1],24.4% (inactive)
same,activity,[11],90%
same,activity,[12],96.8%
C/C(=C\C(=O)c1ccccc1)Nc1cccc(O)c1,inhibition,[4],43.1% (inactive)
same,inhibition,[5],47.3% (inactive)
same,inhibition,[6],82.2% (active)
same,inhibition,[7],39.4% (inactive)
same,inhibition,[8],66.4% (active)
